# Data from paper PMC4878873.
# Biological target: COP9 signalosome complex subunit 4 (UniProt Q9BT78)
# Assay: cross-link between two proteins; cross-linking mass spectrometry
# Sequence of E3 ubiquitin-protein ligase RBX1, P62877 (P62877 whole entry): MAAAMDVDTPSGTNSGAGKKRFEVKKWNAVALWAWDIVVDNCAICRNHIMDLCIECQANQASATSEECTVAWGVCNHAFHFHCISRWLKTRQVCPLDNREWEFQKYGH
substance,measurement,value
"E3 ubiquitin-protein ligase RBX1, P62877",listed as a hit,yes
